CYP2C9 inh – blockers of cytochrome P450 2C9 activity – biochemical, luminescence, ADME assay, primary screen; P11712; CYP2C9 Supersomes, luciferin-H conversion; inhibition, % at 5 µM; hit rate 20% among 96,000; AID 777, 2007;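 active = blocking of liver enzyme CYP2C9 beyond about 50% at 5 µM, limit read from the data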
Target sequence (P11712 whole entry, looked up): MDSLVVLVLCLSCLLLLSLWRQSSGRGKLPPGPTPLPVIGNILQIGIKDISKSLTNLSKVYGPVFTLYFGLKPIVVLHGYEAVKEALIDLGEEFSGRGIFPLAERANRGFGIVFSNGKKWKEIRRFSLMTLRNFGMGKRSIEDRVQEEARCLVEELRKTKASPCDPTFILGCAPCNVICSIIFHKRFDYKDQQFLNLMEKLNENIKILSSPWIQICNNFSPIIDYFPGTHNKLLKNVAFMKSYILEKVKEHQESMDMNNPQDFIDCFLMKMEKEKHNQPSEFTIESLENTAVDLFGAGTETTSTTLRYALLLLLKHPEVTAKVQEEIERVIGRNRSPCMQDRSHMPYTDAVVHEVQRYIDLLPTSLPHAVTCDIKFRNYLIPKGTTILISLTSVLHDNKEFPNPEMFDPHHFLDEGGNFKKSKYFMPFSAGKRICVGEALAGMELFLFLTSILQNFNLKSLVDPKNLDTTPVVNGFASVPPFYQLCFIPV
CYP2C19 inhib – blockers of cytochrome P450 2C19 activity – biochemical, luminescence, ADME assay, primary screen; P33261; hit rate 21% among 96,000; CYP2C19 Supersomes, luciferin-H EGE luminescence, 30 min; AID 778, 2007; inhibition, % at 5 µM;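 active = CYP2C19 inhibition above a set limit at 5 µM in the primary screen, cut at about 50% in these data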;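 note: plate controls were negative control wells for no effect and 2.5 mM tranylcypromine positive control for full effect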
CYP2C9 activ – human CYP2C9 activators, primary screen, biochemical, luminescence; Cytochrome P450 2C9 (Homo sapiens), P11712; hit rate 1.4% among 96,000; recombinant CYP2C9, luciferin-H conversion; stronger effect = higher value; factor 1 = untreated enzyme, 0 = blocked; activation factor at 5 µM; AID 1024, 2008;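 active = activation factor of 2 or more for CYP2C9 at a 5 µM dose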;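 note: 0 = sulfaphenazole-blocked wells and 1 = vehicle-only wells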
CYP2C19 act – human CYP2C19 activators, primary screen, biochemical, luminescence; Cytochrome P450 2C19 (Homo sapiens), P33261; recombinant CYP2C19, luciferin-H EGE luminescence; stronger effect = higher value; 0 = fully inhibited enzyme, 1 = untreated enzyme; activation factor at 5 µM; 96,000 tested, under 10 active; AID 1025, 2008;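 active = activation factor of at least 2 at 5 µM in the primary screen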;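 note: 0 = wells with 2.5 mM tranylcypromine and 1 = vehicle-only wells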
sEH activator – soluble epoxide hydrolase activators, primary screen, biochemical, human sEH | Bifunctional epoxide hydrolase 2 (Homo sapiens), P34913 | AID 717, 2007 | hit rate 0.04% among 91,000 | activation, % at 2 µM | purified human sEH enzymatic activity, activator screen; in the data active = activation above about 37%
sEH inhibitor – soluble epoxide hydrolase inhibitors, primary screen, biochemical, human sEH. hit rate 0.34% among 91,000. Bifunctional epoxide hydrolase 2 (Homo sapiens), P34913. AID 707, 2007. recombinant human sEH enzymatic activity assay. inhibition, % at 2 µM; in the data active = inhibition above about 80%
An asterisk follows results filed as active; nt = no result given. This is a sample that favours compounds with a hit; in the whole collection about 27% have one here.

SMILES | CYP2C9 inh | CYP2C19 inhib | CYP2C9 activ | CYP2C19 act | sEH activator | sEH inhibitor
Cn1nnnc1SCC(=O)Nc1cc(C(=O)O)cc(C(=O)O)c1 | 4 | 3 | 1 | 1 | -7 | 5
COc1ccc(C(=O)CSc2nnc(-c3cc4ccccc4cc3O)n2Cc2ccco2)cc1 | 80* | 44 | 0.2 | 0.6 | 8 | -10
O=C(OC(C(=O)NCC1CCCO1)c1ccc(F)cc1)c1cccs1 (stereo not given) | nt | nt | nt | nt | 0 | 1
CC1=C(C(=O)Nc2ccccc2)C(c2cccc([N+](=O)[O-])c2)Nc2nc3ccccc3n21 (stereo not given) | 10 | 25 | 0.9 | 0.8 | -3 | 0
CCOC(=O)C1=C(N)Oc2c(c(=O)[nH]c3ccccc23)C1c1ccccc1 (stereo not given) | 74* | 2 | 0.3 | 1 | 4 | -5
CCCCOC(=O)C(C)c1c(C)[nH]c(=S)[nH]c1=O (stereo not given) | 6 | 8 | 0.9 | 0.9 | 1 | 2
O=C(Nc1nncs1)c1ccc(S(=O)(=O)c2ccccc2)cc1 | 60* | -19 | 0.4 | 1.2 | -30 | 32
Fc1ccc(CN2CCCCCCC2)cc1F | 6 | 27 | 0.9 | 0.7 | 1 | 0
CCSC1(SCC)N=C(N)C2(C#N)C(c3ccc(F)cc3)C12C#N (stereo not given) | 58* | 62* | 0.4 | 0.4 | 13 | -9
CCCn1c(=O)[nH]c(=O)c2c1nc(-c1ccc3c(c1)OCCO3)n2CCN1CCOCC1 | 7 | 23 | 0.9 | 0.8 | -6 | 5
Cn1c(N)c(N2CCCCC2)c(=O)n(CC(=O)Nc2ccc(Cl)c(Cl)c2)c1=O | 98* | 94* | 0 | 0.1 | -3 | 5
COc1ccccc1NC(=O)c1ccc(NS(C)(=O)=O)cc1 | -233 | 8 | 3.3* | 0.9 | 0 | 2
Cc1ccc(S(=O)(=O)/C(C#N)=C/c2c(N3CC(C)OC(C)C3)nc3ccccn3c2=O)cc1 (stereo not given) | 57* | 20 | 0.4 | 0.8 | -3 | 5
Cc1c([N+](=O)[O-])c(C(=O)Nc2ccc3c(c2)OCCO3)nn1C | 5 | 68* | 0.9 | 0.3 | 12 | -10
CN1/C(=C\C=Nc2ccccc2)C(C)(C)c2ccccc21 | 1 | 1 | 1 | 1 | 0 | 0
CCOc1ccc2nc(NC(=O)COC)sc2c1 | -3 | 12 | 1 | 0.9 | nt | nt
COCCNC(=O)CSc1nc2ccc(N3CCOCC3)cc2c(=O)n1Cc1ccc(OC)cc1 | 84* | 49 | 0.2 | 0.5 | -6 | 4
Cc1cccc(NC(=O)CS(=O)(=O)c2cn(C)c3ccccc23)c1C | -74 | 40 | 1.7 | 0.6 | nt | nt
COc1ccc(OCC(O)CN2C(=O)c3ccccc3S2(=O)=O)cc1 (stereo not given) | 49 | 92* | 0.5 | 0.1 | 17 | -17
COc1ccc(S(=O)(=O)NCCSCc2ccccc2C)cc1Br | -98 | 81* | 2* | 0.2 | -6 | 4
c1ccc(-c2nnc(CSc3nc4ccccc4[nH]3)o2)cc1 | 67* | 90* | 0.3 | 0.1 | nt | nt
C=CCn1c(SC2CCOC2=O)nc2scc(C3CC3)c2c1=O (stereo not given) | 77* | 83* | 0.2 | 0.2 | nt | nt
Cc1ccc(N/N=C/c2c(O)cc(C)oc2=O)cc1 | 50* | 37 | 0.5 | 0.6 | -13 | 12
CC(C)(C)NC(=O)CSc1nnc(-c2ccccn2)n1-c1ccccc1 | 1 | 53* | 1 | 0.5 | nt | nt
CCOC(=O)c1c(C)n(C)c2ccc(OC)c(NC(=O)CN3CCN(C4CCCCC4)CC3)c12 | 8 | -16 | 0.9 | 1.2 | -5 | 4
SMILES | CYP2C9 inh | CYP2C19 inhib | CYP2C9 activ | CYP2C19 act | sEH activator | sEH inhibitor
Cn1c(=O)oc2cc(S(=O)(=O)NC(Cc3ccccc3)C(=O)N3CCCCC3)ccc21 (stereo not given) | 13 | 40 | 0.9 | 0.6 | -1 | 0
COCCNC(=O)c1cc(-c2ccc(Cl)c(Cl)c2)on1 | -4 | -16 | 1 | 1.2 | nt | nt
Cc1ccc(Cn2nnc3c(=O)n(CC(=O)N4CCN(c5ccccc5)CC4)cnc32)cc1 | 6 | 38 | 0.9 | 0.6 | 1 | 0
COc1ccc(S(=O)(=O)CCC(=O)N2c3ccccc3CC2C)cc1 (stereo not given) | -96 | 38 | 2* | 0.6 | nt | nt
O=S(=O)(/N=C(\Sc1ccccc1)c1ccccc1)c1ccc(Cl)cc1 | 62* | 16 | 0.4 | 0.8 | nt | nt
c1ccc(CCc2nc(-c3ccccn3)no2)cc1 | 6 | 55* | 0.9 | 0.5 | -7 | 6
CCOc1ccc2nc(NC(=O)C(NS(=O)(=O)c3cccc4nsnc34)C(C)C)sc2c1 (stereo not given) | 48 | 70* | 0.5 | 0.3 | -9 | 8
Cc1cccc(CCNC(=O)CCc2nc(-c3ccccc3F)no2)c1 | 82* | 92* | 0.2 | 0.1 | -26 | 26
CCOC(=O)C1CCCN(Cc2c(F)cccc2Cl)C1 (stereo not given) | 7 | 62* | 0.9 | 0.4 | 17 | -14
COc1ccc(NCc2cc3cc(OC)ccc3[nH]c2=O)cc1 | 38 | 52* | 0.6 | 0.5 | nt | nt
CCOC(=O)c1cnc(SC)nc1Oc1cccc(NS(=O)(=O)c2ccc(F)cc2)c1 | 77* | 26 | 0.2 | 0.7 | -16 | 16
CC(C)c1ncc(C(O)c2cccc3ccccc23)n1C (stereo not given) | 1 | 2 | 1 | 1 | -1 | 2
O=c1[nH]nc(Cc2ccc3ccccc3n2)c2ccccc12 | 14 | 8 | 0.9 | 0.9 | -4 | 1
CC1=C(SCCC#N)S/C(=C2\SC(C)=C(SCCC#N)S2)S1 | -2 | -4 | 1 | 1 | -5 | 6
CC(C)(C)c1ccc(-c2cc(C(=O)NNC(=O)Nc3ccccc3)c3ccccc3n2)cc1 | 82* | 38 | 0.2 | 0.6 | 4 | -2
CCCN1C(=O)c2ccccc2NC1c1ccc(OC)cc1O (stereo not given) | 46 | 81* | 0.5 | 0.2 | 7 | -7
NCCN1CCN(CCN)CC1 | 7 | -15 | 0.9 | 1.1 | -9 | 5
Cc1nc2ccc(S(=O)(=O)N(C)CC(=O)N3CCc4ccccc4C3)cc2s1 | 45 | 39 | 0.6 | 0.6 | -10 | 9
Cc1ccc(S(=O)(=O)N(CC(=O)N2CCN(c3ccc(F)cc3)CC2)C2CCCCC2)cc1 | 52* | 42 | 0.5 | 0.6 | -8 | 10
CCOC(=O)/C(C#N)=C\C=C1C=CN(C)C=C1 | 5 | -13 | 1 | 1.1 | 3 | 0
O=C(COC(=O)C1CCCCC1C(=O)N1CCc2ccccc21)NCc1ccco1 (stereo not given) | 71* | 87* | 0.3 | 0.1 | nt | nt
Cc1cc(C)c2c(-n3cccc3)c(C(=O)NNS(=O)(=O)c3ccccc3)sc2n1 | 96* | 33 | 0 | 0.7 | 2 | 1
COc1ccc(NC(=O)CCc2nc(-c3ccc(C)cc3)no2)cc1Cl | 11 | 12 | 0.9 | 0.9 | 4 | -2
CCOc1ccc(CCNC(=O)C2CCCN(C(=O)N(C)C)C2)cc1OCC (stereo not given) | nt | nt | nt | nt | 0 | 2

Bioassay records as filed in PubChem.
